According to PubChem BioAssay (NCI):
About 83,000 compounds went through this panel and 20% of them were active in at least one assay; those are over-represented in the sample as a whole.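 Negative percent growth values reflect cell death: -40 means 40% of the cells present at the start died, and -100 means all died.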 The source made the active and inactive calls. Rule for the calls: active = growth percent below 10; inactive = the rest.

How the values were obtained:
Assay in all cases: NCI-60 one-dose screen, 48 h (100 = growth as untreated, 0 = no growth, -100 = all killed)
Conditions in all cases: 10 µM unless noted
HCT-15 colon = test system: HCT-15 colon
HT29 colon = test system: HT29 colon
SNB-19 CNS = test system: SNB-19 CNS
U251 CNS = test system: U251 CNS
PC-3 prostate = test system: PC-3 prostate
SK-MEL-5 melanoma = test system: SK-MEL-5 melanoma
UACC-62 melanoma = test system: UACC-62 melanoma
LOX IMVI melanoma = test system: LOX IMVI melanoma
SK-MEL-28 melanoma = test system: SK-MEL-28 melanoma

Measured: growth

COc1ccc(C/C(C)=C(\c2ccc(OCCN3CCCCCC3)cc2)c2ccc(OC(=O)C3CCCCC3)cc2)cc1
active: HT29 colon -31.8%
inactive: HCT-15 colon 38.7% | SNB-19 CNS 63.3% | U251 CNS 44.1% | PC-3 prostate 50.7% | SK-MEL-5 melanoma 65.4% | UACC-62 melanoma 63.5% | LOX IMVI melanoma 66.8% | SK-MEL-28 melanoma 66.9%

COc1cc2c(c(OC)c1OC)-c1ccc(N=NC(N)=S)c(=O)cc1[C@@H](NC(C)=O)CC2
inactive: HCT-15 colon 76.4% | SNB-19 CNS 27.9% | PC-3 prostate 57.3% | UACC-62 melanoma 17.2% | LOX IMVI melanoma 13.5% | SK-MEL-28 melanoma 53.6%
active: HT29 colon -2.5% | U251 CNS 9.3% | SK-MEL-5 melanoma -33.2%

Brc1cccc(-c2cc(-c3ccc4c(c3)OCCO4)[nH]n2)c1
inactive: HCT-15 colon 15.9% [25 µM] | SNB-19 CNS 34% [25 µM] | U251 CNS 22% [25 µM] | PC-3 prostate 26.3% [25 µM] | SK-MEL-5 melanoma 10% [25 µM] | UACC-62 melanoma 36.8% [25 µM] | LOX IMVI melanoma 34% [25 µM] | SK-MEL-28 melanoma 59.7% [25 µM]
active: HT29 colon 1.56% [25 µM]

Nc1nc2ccc(-c3nc4ccc5[nH]ncc5c4c4c3CCC4)cc2s1
inactive: HCT-15 colon 11.3% | SNB-19 CNS 42.6% | U251 CNS 33.9% | PC-3 prostate 23.1% | LOX IMVI melanoma 19.6% | SK-MEL-28 melanoma 44.5%
active: HT29 colon 8.06% | SK-MEL-5 melanoma 1.24% | UACC-62 melanoma -46.2%

O=C1c2cc3c(cc2-c2c1c1cc(Cl)c(Cl)cc1c(=O)n2C[C@H](O)CO)OCO3
active: HCT-15 colon 1.28% | HT29 colon -38.8% | SNB-19 CNS -6.61% | U251 CNS -63.4% | PC-3 prostate 5.35% | SK-MEL-5 melanoma -84.8% | UACC-62 melanoma -66.8% | LOX IMVI melanoma -70.9% | SK-MEL-28 melanoma 0.507%

Oc1ccc2c(=S)cc(-c3ccc(Br)cc3)oc2c1O
inactive: HT29 colon 63.9% | SK-MEL-5 melanoma 10.9% | SK-MEL-28 melanoma 51.4%
active: HCT-15 colon 8.03% | SNB-19 CNS 6.8% | U251 CNS -7.83% | PC-3 prostate -2.05% | UACC-62 melanoma 8.09% | LOX IMVI melanoma 1.22%

C/C(Cc1ccc(Cl)cc1)=C(\c1ccc(OCCN2CCCCCC2)cc1)c1ccc(OC(=O)C2CCCCC2)cc1
inactive: HCT-15 colon 39% | HT29 colon 18.4% | SNB-19 CNS 77.6% | U251 CNS 45% | PC-3 prostate 51.5% | SK-MEL-5 melanoma 83.5% | UACC-62 melanoma 68.1% | LOX IMVI melanoma 65.8% | SK-MEL-28 melanoma 61.2%

C=C1CC2(OC1=O)C(=O)N(CCCCCCCCCCCCN1C(=O)C3(CC(=C)C(=O)O3)c3ccccc31)c1ccccc12 (centres undefined)
active: LOX IMVI melanoma 4.86%
inactive: HCT-15 colon 65% | HT29 colon 86.7% | SNB-19 CNS 89.5% | U251 CNS 74.3% | PC-3 prostate 64.7% | SK-MEL-5 melanoma 86.4% | UACC-62 melanoma 78.9% | SK-MEL-28 melanoma 89.3%

CC(=O)C1=C(O)C=C2Oc3c(C(=O)/C=C/c4cc(Cl)cc(Cl)c4)c(O)c(C)c(O)c3[C@]2(C)C1=O
active: HCT-15 colon -35.5% | HT29 colon -23.5% | SNB-19 CNS -24.4% | U251 CNS -29.9% | PC-3 prostate -21.1% | SK-MEL-5 melanoma -89.2% | UACC-62 melanoma -71.2% | LOX IMVI melanoma -54% | SK-MEL-28 melanoma -36.1%

COc1ccc(-c2cc(-c3ccc(N(C)C)cc3)nc(NC(=O)c3ccncc3)n2)cc1
inactive: HCT-15 colon 90.4% | HT29 colon 106% | SNB-19 CNS 90.2% | U251 CNS 98% | PC-3 prostate 83.5% | SK-MEL-5 melanoma 89.2% | UACC-62 melanoma 101% | LOX IMVI melanoma 91.7% | SK-MEL-28 melanoma 108%

COc1ccc(S(=O)(=O)NCCCNc2cc(-c3c(-c4cccc(OC)c4)nc4sccn34)ccn2)cc1
active: SK-MEL-5 melanoma -10.9%
inactive: HCT-15 colon 35.7% | HT29 colon 35% | SNB-19 CNS 62.7% | U251 CNS 59.4% | PC-3 prostate 26.9% | UACC-62 melanoma 20.4% | LOX IMVI melanoma 46.6% | SK-MEL-28 melanoma 65.5%

O=C1/C(=C/c2ccc(Cl)c(Cl)c2)CN(C(=O)CCN2CCC(=NO)CC2)C/C1=C\c1ccc(Cl)c(Cl)c1
active: HCT-15 colon -88.3% | HT29 colon -85.9% | SNB-19 CNS -96% | U251 CNS -93.4% | PC-3 prostate -71.2% | SK-MEL-5 melanoma -93.7% | UACC-62 melanoma -92.3% | LOX IMVI melanoma -90.6% | SK-MEL-28 melanoma -92%

CCCCCCCCCCCCCCCCCCNC(=O)[C@H]1CSC(c2ccc(F)c(OC)c2)N1 (some centres undefined)
active: HCT-15 colon 6.47% | HT29 colon -84.5% | SNB-19 CNS -40.2% | U251 CNS -96.6% | SK-MEL-5 melanoma -94.8% | UACC-62 melanoma -97.2% | SK-MEL-28 melanoma -93.3%
inactive: PC-3 prostate 34.1% | LOX IMVI melanoma 14.1%

CCN(CC)CCCC(C)Nc1ccnc2c(OC)cccc12 (centres undefined)
inactive: HCT-15 colon 120% | HT29 colon 107% | SNB-19 CNS 113% | U251 CNS 102% | PC-3 prostate 104% | SK-MEL-5 melanoma 111% | UACC-62 melanoma 114% | LOX IMVI melanoma 107% | SK-MEL-28 melanoma 119%

COc1ccc(/C=C/C(=O)c2ccc(NC(=O)c3cc4cc5ccccc5nc4s3)cc2)cc1OC
inactive: HCT-15 colon 104% | HT29 colon 101% | SNB-19 CNS 98.8% | U251 CNS 103% | PC-3 prostate 94.4% | SK-MEL-5 melanoma 93.5% | UACC-62 melanoma 96.9% | LOX IMVI melanoma 94% | SK-MEL-28 melanoma 105%

COc1cc(/C=N\NC(=O)CN2CCN(c3cc4c(cc3F)c(=O)c(C(=O)N/N=C/c3ccc(O)c(OC)c3)cn4C3CC3)CC2)ccc1O
active: LOX IMVI melanoma 8.64%
inactive: HCT-15 colon 97.2% | HT29 colon 14.1% | SNB-19 CNS 55.5% | U251 CNS 55.3% | PC-3 prostate 69.7% | SK-MEL-5 melanoma 56.8% | UACC-62 melanoma 52.9% | SK-MEL-28 melanoma 79.8%

C=C1C(=O)O[C@H]2[C@H]1CC/C(Cn1cc(Cn3ccc4ccccc43)nn1)=C\CC[C@@]1(C)O[C@@H]21
active: HCT-15 colon -34.5% | HT29 colon -13.8% | LOX IMVI melanoma -82.8%
inactive: SNB-19 CNS 71.1% | U251 CNS 48.7% | PC-3 prostate 40.8% | SK-MEL-5 melanoma 30.1% | UACC-62 melanoma 33.4% | SK-MEL-28 melanoma 14%

Nc1cccc(-c2nc3sccn3c2-c2ccnc(NCCCNS(=O)(=O)c3ccc(C(F)(F)F)cc3)n2)c1
active: HCT-15 colon 1.79% | PC-3 prostate 1.93% | SK-MEL-5 melanoma -90.5% | UACC-62 melanoma -33.3% | LOX IMVI melanoma -30.2%
inactive: HT29 colon 14% | SNB-19 CNS 29.1% | U251 CNS 19.8% | SK-MEL-28 melanoma 11.2%

COc1cccc(-c2nc3sccn3c2-c2ccnc(NCCCNS(=O)(=O)c3ccccc3)c2)c1
active: SK-MEL-5 melanoma -29.8% | UACC-62 melanoma -27.7%
inactive: HCT-15 colon 27.6% | HT29 colon 41.6% | SNB-19 CNS 68.7% | U251 CNS 65.4% | PC-3 prostate 15.9% | LOX IMVI melanoma 35.1% | SK-MEL-28 melanoma 66.8%

CC[C@]12C=CCN3CC[C@@]4(c5ccc(OC)cc5N(C)[C@H]4[C@@](O)(C(=O)OC)[C@@H]1OC(=O)CCC(=O)N[C@@H](Cc1c[nH]c4ccccc14)C(=O)OC)[C@@H]32
inactive: HCT-15 colon 97.2% | HT29 colon 89.1% | SNB-19 CNS 96.3% | U251 CNS 99.3% | PC-3 prostate 80.5% | SK-MEL-5 melanoma 90.4% | UACC-62 melanoma 92% | LOX IMVI melanoma 84.1% | SK-MEL-28 melanoma 37.6%

CCN(CC)CCCNc1cccc2c(SCc3ccccc3)ccnc12
active: HT29 colon -33.1%
inactive: HCT-15 colon 81.1% | U251 CNS 48.6% | PC-3 prostate 17.7% | SK-MEL-5 melanoma 85.4% | LOX IMVI melanoma 24% | SK-MEL-28 melanoma 108%

COc1cc2c(=O)n(CC3CCCCC3)c3c4cc[nH]c4ncc3c2cc1OC
inactive: HCT-15 colon 32.1% | HT29 colon 32% | SNB-19 CNS 57.5% | U251 CNS 30.3% | PC-3 prostate 43.4% | SK-MEL-5 melanoma 39.3% | UACC-62 melanoma 74.4% | LOX IMVI melanoma 12.3% | SK-MEL-28 melanoma 77.8%

Cc1ccn2c(-c3csc(Nc4cccc(O)c4)n3)c(C)nc2c1
inactive: HCT-15 colon 17.1% | HT29 colon 61.7% | SNB-19 CNS 49.2% | U251 CNS 28.6% | PC-3 prostate 26.6% | UACC-62 melanoma 21.5% | SK-MEL-28 melanoma 37.7%
active: SK-MEL-5 melanoma -42.9%

C=CC[N+]1(CCO)CCN=C1CCCCCCCCCCCCC (centres undefined)
active: HCT-15 colon -74.5% | HT29 colon -92.2% | U251 CNS -87.8% | PC-3 prostate -29.9% | SK-MEL-5 melanoma -95% | UACC-62 melanoma -96.5% | LOX IMVI melanoma -87.9% | SK-MEL-28 melanoma -69.5%

CNc1cc2nc3cc(NC)c(C)cc3cc2cc1C
inactive: HCT-15 colon 11.1% | HT29 colon 10% | PC-3 prostate 18.2% | SK-MEL-5 melanoma 35.7% | UACC-62 melanoma 45.7% | SK-MEL-28 melanoma 46%
active: U251 CNS 9.07% | LOX IMVI melanoma 6.5%

c1ccc2c(Nc3cccc4ccccc34)cccc2c1
inactive: HCT-15 colon 35.1% | HT29 colon 15.8% | U251 CNS 32.1% | PC-3 prostate 65.2% | SK-MEL-5 melanoma 71% | UACC-62 melanoma 23.7% | LOX IMVI melanoma 52.6% | SK-MEL-28 melanoma 61.5%

C=C1C(=O)O[C@H]2[C@H]1CC/C(Cn1cc(Cn3ccc4cc(Cl)ccc43)nn1)=C\CC[C@@]1(C)O[C@@H]21
inactive: SNB-19 CNS 53.5% | U251 CNS 28.9% | SK-MEL-5 melanoma 46.9%
active: HCT-15 colon -47.1% | HT29 colon -43.3% | PC-3 prostate 6.92% | UACC-62 melanoma 5.99% | LOX IMVI melanoma -89.5% | SK-MEL-28 melanoma -13.3%

C=C(C[n+]1ccccc1)[C@@H]1CC[C@]2(C(=O)OC)CC[C@]3(C)[C@H](CC[C@@H]4[C@@]5(C)CC[C@H](O)C(C)(C)[C@@H]5CC[C@]43C)[C@@H]12
active: PC-3 prostate -77.4%
inactive: HCT-15 colon 106% | HT29 colon 94.5% | SNB-19 CNS 106% | U251 CNS 99% | SK-MEL-5 melanoma 96.5% | UACC-62 melanoma 91.5% | LOX IMVI melanoma 92% | SK-MEL-28 melanoma 108%

NS(=O)(=O)c1ccc(Nc2nc3n[nH]c(Nc4ccccc4)c3c(=O)[nH]2)cc1
inactive: HCT-15 colon 108% | HT29 colon 101% | U251 CNS 101% | PC-3 prostate 92.1% | SK-MEL-5 melanoma 99% | UACC-62 melanoma 105% | LOX IMVI melanoma 101% | SK-MEL-28 melanoma 111%
